Measured values from PubChem BioAssay AID1159580 (chemical genetic matrix, 2015).
Values joined by “and” are separate entries in the source; they are usually repeats but may differ in a detail not shown here. Identical values can stand only once. Out of some 5,500 compounds screened, about 2,000 (36%) were called active. About 18% were inconclusive and are not listed. No stated cut-off is given here; in the data, active means normalized growth mostly below about 0.91 (no sharp cut-off); inconclusive means no clear call, values can overlap the other calls; inactive means mostly above about 0.92. This is one part of the list.

Assay: chemical genetic growth profiling, strain panel (AID 1159580);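 further: tested at 20 µM; growth read once vehicle control cultures reached saturation at 30 °C; 1 = growth at the plate median or of vehicle wells; lower values mean less growth of the strain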
Conditions: S. cerevisiae deletion strains, growth OD

Measured: normalized growth

NC(=O)c1cc[n+](CC2=C(C(=O)O)N3C(=O)C(NC(=O)C(c4ccccc4)S(=O)(=O)[O-])C3SC2)cc1 (centres undefined)
inactive: locus YAL013W, strain DEP1, hits give low values 0.983 | locus YAL021C, strain ccr4, hits give low values 1.01 | locus YAL026C, strain drs2, hits give low values 0.997 | locus YAL030W, strain snc1, hits give low values 1.01 | locus YBL061C, strain skt5, hits give low values 0.994 | locus YBR009C, strain hhf1, hits give low values 1.02 | locus YBR021W, strain FUR4, hits give low values 0.97 | locus YBR023C, strain chs3, hits give low values 0.997 | locus YBR171W, strain sec66, hits give low values 1 | locus YBR229C, strain ROT2, hits give low values 0.989 | locus YBR231C, strain swc5, hits give low values 1 | locus YBR279W, strain paf1, hits give low values 0.993 | locus YCL011C, strain gbp2, hits give low values 1.02 | locus YCL016C, strain dcc1, hits give low values 1.01 | locus YCL029C, strain bik1, hits give low values 0.992 | locus YCL069W, strain vba3, hits give low values 1.02 | locus YCR088W, strain abp1, hits give low values 0.987 | locus YDL005C, strain med2, hits give low values 0.998 | locus YDL035C, strain GPR1, hits give low values 0.989 | locus YDL040C, strain nat1, hits give low values 1 | locus YDL074C, strain BRE1, hits give low values 1.02 | locus YDL101C, strain DUN1, hits give low values 0.994 | locus YDL134C, strain PPH21, hits give low values 0.973 | locus YDL185W, strain tfp1, hits give low values 0.995 | locus YDL192W, strain arf1, hits give low values 0.984 | locus YDR001C, strain nth1, hits give low values 0.99 | locus YDR069C, strain doa4, hits give low values 0.98 | locus YDR101C, strain arx1, hits give low values 1 | locus YDR137W, strain rgp1, hits give low values 1.02 | locus YDR150W, strain NUM1, hits give low values 0.988 | locus YDR159W, strain sac3, hits give low values 0.997 | locus YDR162C, strain NBP2, hits give low values 0.981 | locus YDR195W, strain ref2 0.988 | locus YDR297W, strain sur2, hits give low values 1 | locus YDR318W, strain mcm21, hits give low values 0.986 | locus YDR334W, strain swr1, hits give low values 0.994 | locus YDR335W, strain msn5, hits give low values 0.984 | locus YDR388W, hits give low values 0.992 | locus YDR392W, strain spt3, hits give low values 1.04 | locus YDR502C, strain sam2, hits give low values 0.987 | locus YEL003W, strain gim4, hits give low values 0.985 | locus YEL037C, strain rad23, hits give low values 0.999 | locus YEL061C, strain CIN8 (second series), hits give low values 0.99 | locus YEL061C, strain CIN8, hits give low values 0.994 | locus YER015W, strain faa2, hits give low values 1.02 | locus YER016W, strain bim1, hits give low values 0.99 | locus YER110C, hits give low values 0.986 | locus YER111C, strain swi4, hits give low values 0.995 | locus YER155C, strain BEM2 (second series), hits give low values 0.986 | locus YER155C, strain BEM2, hits give low values 0.978 | locus YER167W, strain BCK2, hits give low values 0.98 | locus YFR010W, strain ubp6, hits give low values 0.974 | locus YGL078C, strain dbp3, hits give low values 0.988 | locus YGL086W, strain mad1, hits give low values 0.978 | locus YGL167C, strain pmr1, hits give low values 0.984 | locus YGL173C, strain kem1, hits give low values 1.01 | locus YGL227W, strain vid30, hits give low values 1.01 | locus YGL240W, strain doc1, hits give low values 0.997 | locus YGL248W, strain PDE1, hits give low values 0.976 | locus YGL253W, strain hxk2, hits give low values 0.992 | locus YGR078C, strain PAC10, hits give low values 1.01 | locus YGR135W, strain pre9, hits give low values 0.957 | locus YGR229C, strain SMI1, hits give low values 0.958 | locus YGR252W, strain gcn5, hits give low values 0.937 | locus YHR013C, strain ard1, hits give low values 1 | locus YHR027C, strain rpn1, hits give low values 1.01 | locus YHR030C, strain SLT2, hits give low values 0.986 and 1.08 | locus YHR079C, strain IRE1 (second series), hits give low values 0.996 | locus YHR079C, strain IRE1, hits give low values 1.11 | locus YHR094C, strain hxt1, hits give low values 0.984 | locus YHR129C, strain ARP1, hits give low values 0.988 | locus YHR142W, strain chs7, hits give low values 0.993 | locus YHR200W, strain rpn10, hits give low values 0.986 | locus YIL066C, strain RNR3, hits give low values 0.995 | locus YIL073C, strain SPO22, hits give low values 0.96 | locus YIL125W, strain kgd1, hits give low values 0.992 | locus YIR030C, strain dcg1, hits give low values 0.99 | locus YJL092W, strain hpr5, hits give low values 0.995 | locus YJL095W, strain BCK1 (second series), hits give low values 0.99 | locus YJL095W, strain BCK1, hits give low values 1.02 and 1.05 | locus YJL115W, strain asf1, hits give low values 0.988 | locus YJL129C, strain trk1, hits give low values 0.962 | locus YJL134W, strain LCB3, hits give low values 0.985 | locus YJL154C, strain vps35, hits give low values 0.998 | locus YJL164C, strain tpk1, hits give low values 1.02 | locus YJL166W, strain qcr8, hits give low values 1 | locus YJL168C, strain set2, hits give low values 0.998 | locus YJL187C, strain SWE1 (second series), hits give low values 1.01 | locus YJR043C, strain POL32, hits give low values 0.993
